# Rab9 prom act – Rab9 promoter activation; AID 485297; Potency, µM (titrated, usually from 9.22 µM), inactives show at the top dose activation, negative = inhibition, actives largely listed as activators; Huh7 Rab9 promoter-luciferase reporter, luminescence, 24 h; 2.8% of 320,000 active; note: % of control where 0% means no effect; nearly all actives have a fitted effect of over 60% in size
#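 Steps: seed 1500 Huh7 Rab9-luc cells per well, rest 2 h at 37 °C; add compound in DMSO; incubate 24 h; add luciferase reagent, 10 min ambient; read luminescence.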
# ELG1 genotox – genotoxicity induction in ELG1-luciferase HEK293T cells; HEK293T ELG1-luciferase reporter, luminescence, 16 h; Potency, µM (highest dose often 46 µM), for the others: at the highest dose activity change, positive = activation, most hits filed as activators; 1.3% of 330,000 active; AID 504466; note: % of control where 0% means no effect; nearly all actives have a fitted effect of over 60% in size
#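 Screening used a luciferase reporter fused to human ELG1 in HEK293T cells. Luminescence was read on a CCD plate imager after 16 hr exposure and 30 min ONE-Glo incubation.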
# SMN2 splice enh – increases expression of the SMN2 splice variant; Potency, µM (series often up to 46.1 µM), for inactives: at the top dose activity change, positive = activation, most hits filed as activators; 2.8% of 210,000 active; AID 1458; HEK293 SMN2-luciferase splicing reporter, luminescence, 30-36 h; note: % of control where 0% means no effect; nearly all actives have a fitted effect of over 55% in size
#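 HEK293 cells carry an SMN2 […]–luciferase reporter in which exon 7 inclusion puts luciferase in frame. Cells were plated 10-12 h before compound addition, then incubated 30-36 h at 37C. ONE-Glo luminescence was read; sodium butyrate at 4.5 mM final served as control.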
# NPC1 prom act – activates the NPC1 promoter | Huh7 NPC1 promoter luciferase reporter, 24 h | Potency, µM (doses to about 9.22 µM), for the others: at the highest dose activation, most hits filed as activators | 2.4% of 320,000 active | AID 485313; note: % of control where 0% means no effect; nearly all actives have a fitted effect of over 60% in size
#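 Stably transfected Huh7 (NPC1 promoter→luciferase), 1500 cells/well in Opti-MEM + 10% FBS, 2 h settle, then compound 24 h at 37 °C. Luminescence after 10 min with Amplite reagent.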
# ELG1 DNA repair – blocks ELG1-dependent DNA repair in HEK293T cells; HEK293T ELG1-luciferase reporter, luminescence, 16 h; DNA damage induced by 5-fluorouridine; Potency, µM (titrated, usually from 46.1 µM), for inactives: at the top dose activity change, negative = inhibition, hits mostly inhibitors; 2.3% of 330,000 active; AID 504467; note: % is set by controls: 0 for no effect and ±100 for the full control effect; nearly all actives have a fitted effect of over 55% in size
#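 Step one: seed 2,000 cells per well. Step two: pin-transfer compound or DMSO alongside 5-fluorouridine. Step three: incubate 16 hr, 37 °C, 5% CO2. Step four: add ONE-Glo, wait 30 min, read luminescence.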
# FLuc counter – firefly luciferase modulation, counter-screen for miR-21 project | P08659 | purified FLuc, Km substrates, luminescence inhibition | Potency, µM (top dose mostly 57.5 µM), for the others: top-dose activity change, negative = inhibition, actives largely listed as inhibitors | 6.9% of 360,000 active;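 note: plate controls were vehicle for no effect and reference inhibitor for full effect; nearly all actives have a fitted effect of over 55% in size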
# Target sequence (P08659 whole entry, looked up): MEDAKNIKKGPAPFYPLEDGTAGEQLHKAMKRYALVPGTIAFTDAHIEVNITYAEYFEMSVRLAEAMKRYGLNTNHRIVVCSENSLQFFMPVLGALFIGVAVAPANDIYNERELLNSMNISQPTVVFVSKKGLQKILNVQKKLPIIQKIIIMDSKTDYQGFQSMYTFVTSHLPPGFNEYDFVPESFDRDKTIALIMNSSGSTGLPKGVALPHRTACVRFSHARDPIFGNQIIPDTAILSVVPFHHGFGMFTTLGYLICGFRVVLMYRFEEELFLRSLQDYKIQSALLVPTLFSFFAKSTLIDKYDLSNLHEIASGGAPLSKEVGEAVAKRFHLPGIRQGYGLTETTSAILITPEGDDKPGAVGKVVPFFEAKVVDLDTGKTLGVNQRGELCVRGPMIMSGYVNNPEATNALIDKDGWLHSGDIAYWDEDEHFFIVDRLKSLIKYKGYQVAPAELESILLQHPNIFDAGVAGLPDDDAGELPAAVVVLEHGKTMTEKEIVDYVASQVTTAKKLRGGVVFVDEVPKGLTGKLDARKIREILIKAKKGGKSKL
#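 Biochemical qHTS of compounds, final roughly 60 µM downward over six points, against 10 nM purified firefly luciferase using Km concentrations of substrates (10 uM D-luciferin, 10 uM ATP) in Tris acetate pH 7.5 buffer; luminescence output.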
# Active calls of the source: *; ? = inconclusive; . = no result shown; [ ] = another dose, or the depositor's remark. Most compounds without a hit are left out; they make up all but 9.3% or so of the library. Calls come from the whole dose curve; as a rule, active = well fitted curve in the direction sought with a large enough effect; inconclusive = small, poorly fitted or top-dose-only effect, or another doubt; inactive = no such curve, though single readings can be large; an effect the other way counts as inactive or inconclusive. Potency is the fitted concentration of half-maximal effect.
SMILES,Rab9 prom act,ELG1 genotox,SMN2 splice enh,NPC1 prom act,ELG1 DNA repair,FLuc counter
Cc1ccc2nc(-c3ccc(NC(=O)COC(=O)c4ccc([N+](=O)[O-])o4)cc3)sc2c1,0.45µM*,1.3µM*,0.71µM*,0.4µM*,?,1.3µM*
O=C(Nc1ccc(NC(=S)NC(=O)c2ccccc2F)cc1)c1cccs1,1%,-12%,17%,-2%,?,-5%
O=C(COc1ccccc1)Nc1ccccc1NS(=O)(=O)c1cccs1,-11%,-2%,.,0%,-5%,3%
CCC(C)c1ccc(NC(=O)C2CCCN(c3ncccn3)C2)cc1 (configuration not stated),1%,-1%,8%,4%,10%,15µM*
O=C(Nc1ccc(N2CCOCC2)cc1)Nc1ccc(Cl)c(Cl)c1,35%,16%,19%,29%,?,?
Cc1cccc(C)c1NC(=O)CN(C)CC(=O)Nc1ccccc1Oc1ccccc1,0%,-3%,-16%,-1%,12µM*,-10%
COc1ccc2c(CNCCc3cccs3)c(C(=O)O)n(Cc3cccc(F)c3)c2c1,.,.,.,.,.,-1%
Cc1ccc(N=CC2=C(O)CC(c3ccco3)CC2=O)cc1 (configuration not stated),11%,8%,-14%,1%,4%,11µM*
Cn1ccc2cc(S(=O)(=O)N3CCN(C(=O)Nc4ccc(F)cc4F)CC3)ccc21,.,.,.,.,.,-5%
Cc1ccc(-n2ccnc(SCC(=O)NCCc3ccccc3)c2=O)cc1F,-4%,0%,.,-1%,0%,5%
Cn1c(=O)[nH]c(=O)c2c1nc(SCCO)n2CCCc1ccccc1,-1%,14%,.,-1%,15%,0%
C=CCNC(=S)N/N=C/c1ccc(C(F)(F)F)cc1,-22%,-3%,-55%,-24%,4.6µM*,?
CC(/C=C/c1ccccc1F)=N\NC(=O)c1ccc(Cl)cc1,-8%,2%,.,0%,16%,-3%
N#C/C(=N\Nc1ccc(S(=O)(=O)N2CCCCCC2)cc1)C(N)=S,0%,-17%,-23%,-2%,21µM*,?
Cc1sc2nc(C3CC3)nc(SCC(=O)N3CCCc4ccccc43)c2c1C,-5%,-6%,9%[1.84 µM],-2%,?,3%
Cc1ccccc1CN1CCC(N2CCC(C(=O)NCC3CCCO3)CC2)CC1 (configuration not stated),2%,-5%,.,1%,-4%,6%
CS(=O)(=O)Nc1ccccc1C(=O)NCC1(N2CCCCC2)CCCCC1,4%,3%,.,2%,9%,0%
CN(C)/C=N/c1ncc(C(=O)c2ccc(-c3ccccc3)cc2)s1,-4%,-5%,-24%,-1%,?,21µM*
O=S(=O)(Nc1ccc(-c2cn3cccnc3n2)cc1)c1ccccc1,-8%,1%,3%,0%,7%,?
CCCc1nc2oc3c(NCC(C)O)ncnc3c2c2c1CCCC2 (configuration not stated),1%,-5%,.,14%,23µM*,-17%
O=c1c2ccccc2oc2nc(-c3ccco3)n(-c3ccccc3)c(=O)c12,?,9%,13µM*,?,?,3%
COc1ccc2[nH]c(-c3ccc(C)cc3)cc(=O)c2c1,2.5µM*,2.9µM*,1.3µM*,?,?,1.5µM*
COc1cc(Nc2ccccn2)cc(C(=O)Nc2cccc(C(F)(F)F)c2)c1,-10%,-13%,.,2%,?,?
CCN(CC)CCCNc1nc2cc(OC)c(OC)cc2c2nc(-c3cccnc3)nn12,-12%,6%,?,-10%,-17%,3%
COc1ccc(/C=C2\N=C(C(C)(C)C)OC2=O)c(OC)c1,2%,-1%[9.26 µM],.,-1%,0%,?
SMILES,Rab9 prom act,ELG1 genotox,SMN2 splice enh,NPC1 prom act,ELG1 DNA repair,FLuc counter
CC[C@@H]1C/C=C\Cc2ccccc2[C@@H](C(=O)C[C@@H](O)CC(C)=O)OC1=O,.,0%,.,.,-3%,.
Cc1ccc(NC2CCCN(C(=O)c3ccccn3)C2)cc1C (configuration not stated),0%,5%,.,0%,-2%,-2%
COc1ccc(-c2csc3ncnc(NCCN4CCOCC4)c23)cc1,3%,-20%,-1%,0%,13µM*,0%
COc1ccc(CNC(=O)Cn2nc(C(F)(F)F)c3c2CCC3)cc1,-1%,-6%,11µM*,6%,0%,1%
Clc1ccc(/C=C\c2nccc3c2[nH]c2ccccc23)cc1,21%,17%,10%,27%,0%,3.8µM*
O=C(c1ccncc1)N(Cc1ccco1)Cc1cc2ccccc2[nH]c1=O,-1%,-3%,-10%,0%,-20%,1%
c1ccc(-c2ccc(-c3nccc4ccccc34)[nH]2)cc1,1µM*,?,.,?,?,0.15µM*
O=C(Nc1cccc(Cl)c1)c1nc[nH]c1C(=O)NCCCCNC(=O)c1[nH]cnc1C(=O)Nc1cccc(Cl)c1,.,2%,.,.,8%,.
Cc1cc(C(=O)COC(=O)c2cccnc2Cl)c(C)n1CC1CCCO1 (configuration not stated),?,0.52µM*,11%,?,?,0.24µM*
Cc1nc2ncnn2c(Nc2ccc3c(c2)OCO3)c1Cc1ccccc1,2%,-6%,-2%,1%,-25%,-2%
CC(=O)Nc1ccc(/C(C)=N/NC(=O)c2ccc(CN3CCOCC3)cc2)cc1,-5%,1%,-43%,-3%,3%,0%
COCCCNc1nc2c(c(=O)n(C)c(=O)n2C)n1Cc1cccc(OC)c1,0%,-1%,-22%,-8%,15µM*,4%
COc1ccc(NC(=O)C2CCCN(c3cnccn3)C2)cc1 (configuration not stated),1%,-1%,.,0%,11%,-16%
CC(Cc1ccccc1)NC(=O)c1ccc([N+](=O)[O-])cc1 (configuration not stated),1.8µM*,?,14µM*,2.8µM*,?,12µM*
O=C(N/N=C/c1cccs1)c1cnccn1,9%,9%,-15%,-1%,?,?
CC(=O)c1ccc(N2CCN(CC3CCCCC3)CC2)cc1,5%,-4%,.,2%,-22%,-1%
CSc1nc2ccc(NC(=O)c3nn(C(C)C)c(=O)c4ccccc34)cc2s1,19%,12%,-21%,11%,?,?
COc1ccc(/C=N/NC(=O)c2cccc(C(=O)N/N=C/c3ccc(OC)c(OC)c3)n2)cc1OC,-2%,-4%,.,2%,?,2%
Cc1ccccc1NC(=O)c1cccc(C(F)(F)F)c1,3%,0%,4%,-2%,5%,-5%
O=C(Nc1ccc(Cc2ccncc2)cc1)c1cccs1,16%,2%,-12%,15%,10%,?
COc1ccc(Cl)cc1NC(=O)Nc1ccc(C(=O)N2CCCC2)cc1,19%,-6%,.,20%,12%,21µM*
COc1cccc(C(=O)Nc2ccc(NC(=O)C(C)(C)C)cn2)c1,0.32µM*,?,0.89µM*,0.35µM*,?,0.85µM*
